# Measurements from PubChem BioAssay AID731 (The Scripps Research Institute Molecular Screening Center, 2007).
# Hit rate of the full screen: of about 200,000 compounds, about 520 (0.26%) were called active. The entries come from a sample that favours actives as a whole. Unmarked numbers belong to inactive results. Rule as the data show it: active = activation above about 23%; inactive = the rest.
# Biological target: Peroxisome proliferator-activated receptor gamma (Homo sapiens) (UniProt P37231)
# Sequence (P37231 whole entry, looked up): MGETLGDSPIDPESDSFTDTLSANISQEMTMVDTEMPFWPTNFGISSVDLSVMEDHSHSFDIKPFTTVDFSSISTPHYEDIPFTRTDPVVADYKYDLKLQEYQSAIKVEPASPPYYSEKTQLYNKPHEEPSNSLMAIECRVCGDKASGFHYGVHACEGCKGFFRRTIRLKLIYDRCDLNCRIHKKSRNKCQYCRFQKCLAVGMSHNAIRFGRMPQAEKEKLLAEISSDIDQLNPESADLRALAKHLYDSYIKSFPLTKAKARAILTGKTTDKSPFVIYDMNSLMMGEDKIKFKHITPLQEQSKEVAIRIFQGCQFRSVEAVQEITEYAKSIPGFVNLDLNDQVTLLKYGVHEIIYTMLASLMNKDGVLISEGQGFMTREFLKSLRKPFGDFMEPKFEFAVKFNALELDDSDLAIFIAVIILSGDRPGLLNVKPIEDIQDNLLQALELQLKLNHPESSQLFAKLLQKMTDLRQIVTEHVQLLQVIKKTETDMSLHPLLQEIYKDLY
# Experiment: PPARgamma agonists recruiting SRC-3 coactivator, primary screen, biochemical (AID 731);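 also: 0% = DMSO and 100% = reference agonist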
# Conditions: biochemical PPARgamma/SRC-3 coactivator recruitment assay; at 8 µM; stronger effect = higher value
row,Compound,activation
1,CSC1=NP(=S)(SC)N(C)c2nc3n(c21)CCC3 (stereo not given),102% (active)
2,CCCCCCN=C(CC)c1c(O)n(CCCC)c(=O)[nH]c1=O,-4.72%
3,CC[N+](CC)(CC)CCCCCCCCCC[N+](CC)(CC)CC,-1.93%
4,CCNc1nc2[nH]c(=O)c3c(c2s1)OC(N)=C(C#N)C3c1cccs1 (stereo not given),-2.75%
5,CCN(CC)c1ccc([N+](=O)[O-])c2cccnc12,4.74%
